# Screens deposited in PubChem BioAssay by National Center for Advancing Translational Sciences (NCATS).
# DT40 TDP1 CPT: qHTS for Inhibitors of human tyrosyl-DNA phosphodiesterase 1 (TDP1): qHTS in cells in presence of CPT. chicken DT40 Tdp1-/-;hTDP1 cells + 20 nM CPT, ATP luminescence, 48 h. Potency, µM (doses to about 46.2 µM), inactives show at the top dose activity change, negative = growth inhibition, most hits filed as inhibitors. 12% of 420,000 active. AID 686979, 2013; further: potency means the concentration at half of the fitted maximal effect; nearly all actives have a fitted effect of over 55% in size
#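 Chicken DT40 Tdp1-/- cells complemented with human TDP1, 400 cells/well, exposed to compounds plus 20 nM camptothecin for at least 48 h at 37 C; viability read as ATP content by CellTiter-Glo luminescence.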
# IL-1B inflam inh: qHTS for Inhibitors of Inflammasome Signaling: IL-1-beta AlphaLISA Primary Screen; THP-1 LPS/ATP IL-1B secretion, AlphaLISA, 16 h; active compounds read low; activity change, % at 57.5 µM; 4.7% of 360,000 active; AID 743279, 2014; in the data active means activity change below about -50%; inconclusive means mostly about -30% to -49%
#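 Secreted IL-1B measured by AlphaLISA bead assay after 16 h compound exposure of THP-1 cells; compounds (final up to 57.5 uM) added 1 h before LPS (250 ng/mL) and ATP (1.25 mM) stimulation; lower signal means less secretion.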
# Gal4-VP16 FLuc: VP16 counterscreen qHTS for inhibitors of ROR gamma transcriptional activity; Drosophila S2 Gal4-VP16 UAS-luciferase, luminescence, 20 h; Potency, µM (titrated, usually from 53.6 µM), for inactives: top-dose activity, negative = inhibition, hits mostly inhibitors; 3.5% of 310,000 active;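 further: Gal4-VP16 expression switched on by copper sulfate through the metallothionein promoter; potency means the concentration at half of the fitted maximal effect; nearly all actives have a fitted effect of over 50% in size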
# TDP1 cell noCPT: qHTS for Inhibitors of human tyrosyl-DNA phosphodiesterase 1 (TDP1): qHTS in cells in absence of CPT; DT40 Tdp1-/- hTDP1 cells, no CPT, ATP luminescence, 48 h; Potency, µM (titrated, usually from 46.2 µM), inactives show top-dose activity change, negative = growth inhibition, actives largely listed as inhibitors; 15% of 420,000 active; further: potency means the concentration at half of the fitted maximal effect; nearly all actives have a fitted effect of over 55% in size
#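 Growth kinetics read by CellTiter-Glo luminescence after ≥48 hr at 37 °C. Cells: DT40 Tdp1-/- stably carrying human TDP1, 400 per well, compound exposure in the absence of CPT (DMSO vehicle).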
# RORgamma inh: qHTS for inhibitors of ROR gamma transcriptional activity; Potency, µM (series often up to 53.6 µM), for inactives: at the highest dose activity change, negative = inhibition, usual class: inhibitors; Drosophila S2 Gal4-RORgamma UAS-luciferase reporter, 20 h; 5.4% of 310,000 active; further: potency means the concentration at half of the fitted maximal effect; nearly all actives have a fitted effect of over 60% in size
# Target sequence (P51450 whole entry, looked up, the tested form may be a part): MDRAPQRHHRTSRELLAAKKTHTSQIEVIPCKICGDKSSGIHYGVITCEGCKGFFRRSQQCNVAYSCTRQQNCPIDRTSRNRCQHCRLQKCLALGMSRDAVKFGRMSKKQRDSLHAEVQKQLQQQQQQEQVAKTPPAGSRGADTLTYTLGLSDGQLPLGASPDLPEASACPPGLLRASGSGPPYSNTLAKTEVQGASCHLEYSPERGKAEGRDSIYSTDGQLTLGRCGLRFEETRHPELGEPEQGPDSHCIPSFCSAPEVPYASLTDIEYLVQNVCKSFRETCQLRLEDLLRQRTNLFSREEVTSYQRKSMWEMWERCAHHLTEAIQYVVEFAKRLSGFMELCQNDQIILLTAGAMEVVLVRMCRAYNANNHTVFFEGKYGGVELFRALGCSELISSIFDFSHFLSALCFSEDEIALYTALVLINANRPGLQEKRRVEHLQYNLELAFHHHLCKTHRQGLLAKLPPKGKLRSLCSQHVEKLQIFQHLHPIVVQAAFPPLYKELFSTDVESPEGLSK
#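 Drosophila Schneider cells stably carrying a metallothionein-driven Gal4 DBD–ROR gamma fusion and a UAS-Photinus luciferase reporter were exposed to compound for 1 hr, then induced with copper sulfate (700 uM final) for 20 hr at ambient temperature before luminescence reading.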
# LDHA block: qHTS assay for inhibitors of human lactate dehydrogenase; purified LDHA, NADH/diaphorase-resazurin fluorescence; active compounds read low; activity change, % (values are at about 110 or 230 µM); 0.15% of 480,000 active; AID 1347041, 2019; in the data active means activity change below about -30%; inconclusive means mostly about -25% to -30%;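 further: plate controls were DMSO wells for no effect and wells without enzyme for full effect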
#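 LDH5 2 nM; NADH 0.06 mM, pyruvate 0.2 mM; 200 mM Tris pH 7.4, EDTA, Tween-20; 5 min RT. Detection: diaphorase 0.133 mg/mL + resazurin 37 µM, fluorescence ex540/em590 at 0 and 20 min; normalized to enzyme-free and DMSO wells.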
# The depositor's hits bear a star; ? = inconclusive; · = no result given; [ ] = another dose, or the depositor's remark. Rows were chosen to be rich in hits. Some 18% of all compounds tested hit in one or more screens of this group. Unless noted, the call rests on the fitted dose curve; in most records, active means well fitted curve in the direction sought with a large enough effect; inconclusive means small, poorly fitted or top-dose-only effect, or another doubt; inactive means no such curve, though single readings can be large; an effect the other way counts as inactive or inconclusive. Unless noted, on the % scale 0 is the no-effect control and ±100 the full control effect.
SMILES,DT40 TDP1 CPT,IL-1B inflam inh,Gal4-VP16 FLuc,TDP1 cell noCPT,RORgamma inh,LDHA block
O=c1oc2ccc(Br)cc2cc1S(=O)(=O)c1ccc(F)cc1,-3.8%,-77.8*,9.3%,-112.2%,-14.5%,-5.5
CCN1CCN(c2nn3c(=O)c4ccccc4nc3c3ccccc23)CC1,?,-58.5*,1.4%,16.4µM*,-5.9%,-3.3
Cc1cccc(NC2=C(C(N)=O)S(=O)(=O)c3ccccc32)c1,·,·,·,·,·,-2.7
Cc1cc(S(=O)(=O)Nc2ccc(-c3ccc(N4CCCCC4)nn3)cc2)c(C)cc1Cl,13µM*,·,·,?,·,-2.2
Cc1cccc(CCNC(=O)c2ccc3c(Cl)c4c(nc3c2)CCCC4)c1,·,·,·,·,·,5.5
C#CCN(C[C@@H]1[C@@H](OC(=O)Nc2cccs2)[C@@H](OC(=O)Nc2cccs2)Cn2c(=O)ccc(=O)n21)S(=O)(=O)c1ccc(C)cc1,2.91µM*,-106.8*,·,3.26µM*,·,-2.0
Cc1cc(C(=O)Cn2c(Cl)nc3c2c(=O)n(C)c(=O)n3C)c(C)n1C1CC1,·,·,·,·,·,-0.8
O=C(Cc1cccc2ccccc12)N/N=C/c1ccsc1,·,·,·,·,·,-1.7
COc1cccc(CNC(=O)CSc2nnc(C)c3c(C)n(-c4ccccc4)nc23)c1,?,·,·,18.4µM*,·,2.2
CCCCN(CC)CCNC(=O)c1cc2c(=O)n(C)c3ccccc3c2n1C,18.4µM*,-80.0*,0.3%,14.6µM*,-2.0%,3.8
O=C(Nc1ccc(S(=O)(=O)Nc2ccccc2)cc1)C1COc2ccccc2O1 (stereo unspecified),16.4µM*,-69.1*,?,20.6µM*,?,-1.2
O=C(COC(=O)c1ccc(O)cc1)Nc1ccc2c(c1)OCCO2,10.3µM*,7.3,·,3.26µM*,·,-2.0
COc1ccc(CNC(=O)c2cc(Cl)ccc2NC(=O)C2=C(C)OCCS2)cc1,·,·,·,·,·,-5.0
CCCCNc1c(-c2ccc(OC)c(Sc3ccc(OC)cc3)c2)nc2ccccn12,4.11µM*,-104.2*,·,9.2µM*,·,1.5
CCC(=O)c1ccc(N2CCN(S(=O)(=O)c3ccccc3)CC2)c(F)c1,-23.7%,23.5,-10.6%,?,-11.5%,-5.1
CCCOc1c(Cl)cc(C2C3=C(CCCC3=O)OC3=C2C(=O)CCC3)cc1OCC,·,·,·,·,·,-0.6
CC(=O)NC(c1ccc(Cl)cc1)c1ccc2cccnc2c1O (stereo unspecified),4.11µM*,83.2,·,2.59µM*,·,8.2
C=CCn1c(Oc2cccc(C(F)(F)F)c2)nc2c1c(=O)n(C)c(=O)n2C,·,·,·,·,·,11.3
C#CCN(C[C@H]1[C@H](OC(=O)NC2CC2)[C@H](OC(=O)NC2CC2)C[C@H]2C(=O)N(c3ccccc3)C(=O)[C@@H]12)S(=O)(=O)c1ccc(C)cc1,-13.9%,10.6,·,-11.9%,·,-2.4
CC(C)c1nnc2sc(-c3cc4ccccc4[nH]3)nn12,·,·,·,·,·,0.4
CC1(NC(=O)c2n[nH]c(=O)c3ccccc23)CCS(=O)(=O)C1 (stereo unspecified),·,·,·,·,·,6.0
CC1(C)Cc2c(c(N3CCOCC3)nc3snc(NC(=O)c4ccccc4)c23)CO1,-14.4%,-11.3,?,-14.9%,-15.5%,-22.5
CCCN1C(=O)c2ccc(C(=O)Nc3nccs3)cc2C1=O,-0.8%,-4.5,?,-12.3%,10µM*,-5.3
CCc1c(C(=O)N/N=C/c2sccc2C)nnn1-c1nonc1N,-26.7%,-9.2,10µM*,-13.4%,10µM*,-3.5
CCOc1ccccc1NC(=O)c1cnccn1,4.2%,-59.2*,23.1%,-12.2%,?,-2.8
COc1ccc(CNCCC(c2ccccc2)c2ccc(OC(C)C)cc2)cc1OC (stereo unspecified),23.1µM*,·,-6.9%,23.1µM*,-30.5%,-1.8
